Screening data deposited in PubChem by National Center for Advancing Translational Sciences (NCATS).
This is a sample that favours compounds with a hit; in the whole collection about 4.7% have one here.
D1 PAM: human D1 dopamine receptor positive modulation | P21728 | HEK293 TREx D1 cells, calcium flux, dopamine EC20 potentiation | AID 504651 | actives 0.036% (n = 360,000) | potentiation, % at 10 µM; in the data active means potentiation above about 30%; further: 0% is about no effect
Target sequence (P21728 whole entry, looked up): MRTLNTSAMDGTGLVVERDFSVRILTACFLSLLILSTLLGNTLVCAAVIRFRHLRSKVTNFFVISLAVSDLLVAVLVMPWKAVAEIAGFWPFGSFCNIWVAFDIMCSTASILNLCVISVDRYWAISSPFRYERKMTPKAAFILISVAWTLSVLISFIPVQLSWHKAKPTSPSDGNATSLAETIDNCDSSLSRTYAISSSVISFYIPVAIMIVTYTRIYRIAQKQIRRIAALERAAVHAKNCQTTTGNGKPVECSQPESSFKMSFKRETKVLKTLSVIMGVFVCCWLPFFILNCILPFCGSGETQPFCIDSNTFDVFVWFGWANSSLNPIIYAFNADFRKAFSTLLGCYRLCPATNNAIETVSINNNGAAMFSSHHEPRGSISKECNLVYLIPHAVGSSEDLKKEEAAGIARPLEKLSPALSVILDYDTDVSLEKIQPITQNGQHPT
TRHR agonist: activates the human TRH receptor. P34981. TRHR cells, calcium flux fluo-8, FDSS agonist mode. activation, % at 2 µM. actives 0.18% (n = 360,000). AID 493084; further: 0% is about no effect
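Fluo-8-loaded TRHR cells; 10 s baseline, compound added, kinetic Ca2+ fluorescence read 1/s, agonist mode.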
TRHR PAM: TRH receptor (human) allosteric enhancement. enhancement, % at 2 µM. TRHR cells, fluo-8 calcium fluorescence, EC20 TRH enhancement. actives 0.66% (n = 360,000). P34981; in the data active means enhancement above about 30%; further: 0% is about no effect
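TRHR-expressing cells loaded with fluo-8 calcium dye were read kinetically (ex 480/em 530) during compound addition, then stimulated with an EC20 of TRH (10 nM final). Enhancement of the Gq-mediated intracellular calcium response was scored.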
D1 ag: activates the human D1 dopamine receptor | HEK293 T-REx D1 cells, calcium flux, agonist mode | activation, % at 2 µM | actives 1% (n = 360,000); further: 0% is about no effect
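Tetracycline-induced HEK293 TREx D1 cells, force-coupled to calcium signalling, were dye-loaded with a no-wash calcium kit. Compound was pin-added after a 10 s baseline. Fluorescence was read kinetically at 1 cycle/s for 180 s, with calcium rises flagged as agonism.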
D1 antagonist: antagonists of human D1 dopamine receptor; HEK293 TREx D1 cells, calcium flux, dopamine EC80; active compounds read low; actives 3.2% (n = 360,000); AID 504652; P21728; activity change, negative = inhibition, % at 10 µM; in the data active means activity change below about -30%; further: on the % scale 0 is the no-effect control and ±100 the full control effect
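Tetracycline-induced HEK293 T-REx cells with force-coupled D1 receptor were loaded with a no-wash calcium dye. Compound was added after a 10 s baseline and read kinetically for 180 s; EC80 dopamine was then added and calcium flux followed another 180 s.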
The depositor's hits bear a star; . = no result given; ! = repeats disagree. Unless noted, no stated cut-off is given here; in the data, active means activation above about 30%; inactive means the rest.

SMILES	D1 PAM	TRHR agonist	TRHR PAM	D1 ag	D1 antagonist
CCOC(=O)c1c(C)oc2nc(C)nc(NCC3CCN(Cc4ccccc4C)CC3)c12	6	0	0	0	-8
O=C(CSc1nnc(CNC(=O)c2ccc(F)cc2)o1)c1ccccc1	-10	-1	-5	4	-31*
O=C(Nc1nnc(S(=O)(=O)N2CCCc3ccccc32)s1)c1ccccc1	0	0	2	0	-33*
COc1ccc(Cn2c(=O)c3oc4ccccc4c3n(Cc3cccc(F)c3)c2=O)cc1	-6	0	0	9	6
CC1=CC(c2ccccc2)n2nc(N3C(=O)c4ccccc4C3=O)nc2N1 (configuration not stated)	2	0	2	-2	-5
Cc1cccc(C)c1Nc1c(-c2ccsc2)nc2cccc(C)n12	3	-2	15	0	6
Cc1cc2c(s1)c1cnn(Cc3c(F)ccc(C)c3Cl)c(=O)c1n2C	3	1	-5	3	-23
CCN1CCN(c2oc(-c3ccc(COc4ccc(OC)cc4)o3)nc2C#N)CC1	-1	0	-2	3	1
CN(C(=O)COC(=O)c1ccccc1Nc1ccccc1)C1CCS(=O)(=O)C1 (configuration not stated)	7	-1	-3	0	-17
N#Cc1c(C(F)(F)F)cc(-c2ccc(F)cc2)nc1SCC(=O)O	-4	0	18	4	-2
COc1ccc(OC)c(-c2oc3ccccc3c(=O)c2O)c1	-1	0	5	-1	-22
CCC(=O)C1=C(c2cccc([N+](=O)[O-])c2)N(C(=O)CC)n2c(nnc2-c2ccccc2)S1	0	0	0	9	.
O=C(Nc1cccc(F)c1)c1ccc(S(=O)(=O)N2CCCCC2)cc1	-8	1	4	12	-43*
CCCSc1ncc(Cl)c(C(=O)N2CCN(c3ccc(OC)cc3)CC2)n1	-3	-1	-3	-1	3
COc1cc(CC(=O)Nc2ccc(Cl)c(C(F)(F)F)c2)cc(OC)c1OC	-3	2	1	12	-35*
CC(C)CNC(=O)COC(=O)c1cc(S(=O)(=O)N2CCCCC2)ccc1N1CCOCC1	3	0	32*	0	7
COc1ccc(-c2cc(C(=O)Nc3cc(OC)cc(C(=O)Nc4cccc(C(F)(F)F)c4)c3)[nH]n2)cc1	-4	1	-5	10	-31*
c1ccc(-n2c(Sc3cnccn3)nnc2-c2cccs2)cc1	-3	-1	31*	2	11
COc1ccc(OC)c2c1sc(=NC(=O)C1CCCCC1)n2C	0	0	-5	2	-8
COc1ccccc1N1CCN(c2ncnc3c2cnn3-c2cc(Cl)ccc2C)CC1	-3	0	-1	-4	-8
Cc1occc1C(=O)N1CCN(S(=O)(=O)c2ccccc2)CC1	4	0	10	2	-10
CS(=O)(=O)c1ncc(Cl)c(C(=O)Nc2ccc(N3CCOCC3)cc2)n1	-7	-1	1	-3	-35*
FC(F)c1nc2ccccc2[nH]1	-2	0	3	-1	18
COC(=O)c1ccc(NC(=O)c2cccc(C)c2[N+](=O)[O-])cc1	-3	0	3	8	-19
OC(COCCOc1ccc(Br)cc1)CN1CCN(Cc2ccccc2)CC1 (configuration not stated)	-11	1	11	27	-31*
SMILES	D1 PAM	TRHR agonist	TRHR PAM	D1 ag	D1 antagonist
COc1cc(CN2CCN(S(=O)(=O)c3ccccc3)CC2)cc(OC)c1O	-6	2	8	1	-61*
CCOc1ccc(CCNC(=O)CCc2cn(Cc3ccccc3F)c3ccccc23)cc1OCC	-4	1	0	6	-20
CC(CCc1ccccc1)NC(=O)c1ccccc1 (configuration not stated)	-4	0	-4	0	2
COc1ccc2nc(N3C(=O)CNC3=S)sc2c1	-10	0	6	0	-40*
Cc1ccc2oc(=O)c(S(=O)(=O)c3ccc(F)cc3)cc2c1	0	-1	-5	2	-1
O=C(C1COc2cc(S(=O)(=O)Nc3ccc(Cl)cc3)ccc2O1)N1CCCC1 (configuration not stated)	-6	2	5	20	21
COc1ccc(Oc2ccc(/C=N/NC(=O)c3cccnc3)cc2[N+](=O)[O-])cc1	-8	-1	-26	-3	-43*
CCOC(=O)C(C)NC(=O)c1c(C)oc2ncn(CC(C)C)c(=O)c12 (configuration not stated)	-2	0	-12	1	-3
Cc1cc(C)cc(CSc2ccc(S(=O)(=O)N3CCCC3)cn2)c1	-5	1	-7	9	-4
CC(=O)C1=C(C)N(Cc2ccccc2)C(=O)N[C@H]1CCc1ccccc1	-3	0	2	16	-31*
CC1C(=O)CCC1(C(=O)O)c1ccccc1 (configuration not stated)	-3	1	33*	4	-17
COc1ccc(-c2noc(Cn3c(=O)c4ccccc4n(CC(=O)Nc4cccc(OC)c4)c3=O)n2)cc1	1	1	1	5	0
S=C(Nc1cccnc1)NC1CC2CCC1C2 (configuration not stated)	-3	3	5	18	-34*
Cc1cc(Cl)ccc1N=c1ssnc1Cl	0	6	-3	30*	-17
Cc1csc(NC(=O)CSc2nc3ccccc3c3c2CCCC3)n1	10	2	36*	7	1
COc1cc(NS(=O)(=O)c2ccc3c(c2)CC(C)N3C(=O)C2CCC2)cc(OC)c1OC (configuration not stated)	0	0	3	-2	6
COc1ccc(C(=O)NCCSCc2ccco2)cc1OC	-8	0	-3	3	-34*
Cc1ccc(CNC(=O)c2c(-c3cccc(Br)c3)noc2C)o1	0	-1	7	1	6
CCN(CC)c1ccc2cc(-c3nnc(Nc4ccc(C)cc4)s3)c(=O)oc2c1	-1	159*	-17	421*	-60*
O=C(O)CCC(=O)N1N=C(c2cccs2)CC1c1cn(-c2ccccc2)nc1-c1ccccc1 (configuration not stated)	-1	0	34*	1	11
COc1cccc(NC(=O)N(Cc2cc3cc(C)cc(C)c3[nH]c2=O)CC2COCCO2)c1 (configuration not stated)	2	-1	5	0	-32*
C=CCc1ccccc1OCC(O)CN1CCN(c2ccccc2OC)CC1 (configuration not stated)	-8	1	5	16	-43*
